Each structure is given as a SMILES string. Records with an inconclusive call do not appear. Entries that show only a call come without a potency. Calls of active or inactive are those of the source. The call rests on the fitted dose curve.
Potency means the concentration at half of the fitted maximal effect.

The nature of this test: qHTS assay for small molecule disruptors of the mitochondrial membrane potential - 5 hr assay (AID 651755). Further: nearly all actives have a fitted effect of over 40% in size. The settings on record: JC-1-type ratio dye; series mostly up to 92.2 µM. The text has this:
National Center for Advancing Translational Sciences [NCATS]
NIH Chemical Genomics Center [NCGC]
National Institutes of Environmental Health Sciences [NIEHS]
National Toxicology Program [NTP]
Mitochondrial membrane potential (MMP), one of the parameters for mitochondrial function, is generated by mitochondrial electron transport chain that creates an electrochemical gradient by a series of redox reactions. This gradient drives the synthesis of ATP, a crucial molecule for various cellular processes. Measuring MMP in living cells is commonly used to assess the effect of chemicals on mitochondrial function. […] The dye accumulates in the mitochondria of healthy cells as aggregates, with red fluorescence. The mitochondrial potential collapses and the dye can no longer accumulate in the mitochondria and remains in the cytoplasm in monomers, with green fluorescence.
2,000 HepG2 cells in 5 uL/well were dispensed into black, clear-bottom 1536-well plates using a Multidrop Combi (Thermo Scientific) dispenser. The assay plates were incubated overnight at 37C to allow cells to attach to the wells, followed by the transfer of 23 nL compound or DMSO vehicle by a pin tool (Kalypsys). The plates were incubated for 5 hr at 37C and 5% CO2, followed by the addition of 5 uL of 2X Mito-MPS dye (BD Biosciences) into each well using Flying Reagent Dispenser (Aurora Discovery) and then following 30 min incubation at 37C. Fluorescence intensity (490nm excitation and 535nm emission for monomers; and 540nm excitation and 590nm emissions for aggregates) was measured using an Envision plate reader.
For `C=C(Cl)CCl`, the Potency entry is “inactive”. The entry for `c1ccc(C2CO2)cc1` (stereo not given) is “inactive”. In the case of `Oc1ccc(Cl)c(Cl)c1` it was 42.2 µM (active); in that of `Cc1ccc([N+](=O)[O-])cc1`, “inactive”.

For `N#C/C=C/C#N`, the Potency result is “inactive”. In the case of `C=CC(=O)OC` it was “inactive”; in that of `O=[N+]([O-])c1ccccc1CCl`, “inactive”. The entry for `Oc1cccc(Cl)c1` is “inactive”; for `C=C(C)CCl` it is “inactive”; for `C=C(Cl)CSC(=S)N(CC)CC` it is “inactive”. In the case of `O=NN1CCCCC1` it was “inactive”. Consider `CCC(Cl)[N+](=O)[O-]` (stereo not given), for which the Potency result was “inactive”.

On to `CCOC(=O)CC(SP(=O)(OC)OC)C(=O)OCC` (stereo not given), for which the Potency result is “inactive”.

With `Brc1ccc(Oc2ccc(Br)cc2Br)c(Br)c1`, the Potency result is “inactive”. The entry for `c1ccoc1` is “inactive”; for `CCOS(C)(=O)=O` it is “inactive”.

In the case of `O=C(O)C(Cl)(Cl)Br`, the Potency entry is “inactive”.

`Nc1ccc([N+](=O)[O-])cc1[N+](=O)[O-]`: the Potency was 33.5 µM (active).

On to `CC(C)[C@]12CC(=O)[C@H](C)[C@H]1C2`, for which the Potency entry is “inactive”. The entry for `Cc1ccc(N)c(C)c1` is “inactive”; for `CC(C)CC(C)N` (stereo not given) it is “inactive”; for `ClC(Br)Br` it is “inactive”. The entry for `Clc1ccc(C(Cl)(Cl)Cl)cc1Cl` is “inactive”. `O=S(=O)(O)F`: the Potency result was “inactive”. The figure for `Nc1c(Cl)cc([N+](=O)[O-])cc1Cl` is 42.2 µM (active); for `O=C(O)C(Cl)Br` (stereo not given) it is “inactive”; for `O=[N+]([O-])c1cc(Cl)c(Cl)c(Cl)c1` it is “inactive”. For the compound `Nc1cccc2ccccc12`, the Potency result was “inactive”. Regarding `Clc1cccc(Cl)c1`, the Potency entry is “inactive”. In the case of `CC(C)(OOC(C)(C)c1ccccc1)c1ccccc1` it was “inactive”; in that of `C=CC(=O)OCCN(C)C`, “inactive”; in that of `ClCCOCOCCCl`, “inactive”. In the case of `O=C(Cl)OCc1ccccc1`, the Potency result is “inactive”.

Turning to `CC(C)OS(C)(=O)=O`, the Potency entry was “inactive”. The entry for `N#CC(O)c1ccccc1` (stereo not given) is “inactive”.

As to `S=c1[nH]c2ccccc2[nH]1`, the Potency result was “inactive”. Consider `C[N+](=O)[O-]`, for which the Potency entry is “inactive”. As for `ClC(Cl)c1ccccc1`, the Potency result was “inactive”. Turning to `Nc1ccc(Cc2ccc(N)c(Cl)c2)cc1Cl`, the Potency entry was “inactive”. Turning to `CC(C)Br`, the Potency entry was “inactive”.
